Results from PubChem BioAssay (EPA / NIEHS).
The source made the active and inactive calls. Rule for the calls: active = hit-call score of the fitted dose curve at least 0.9, where 1 is the maximum; inactive = score below 0.9.

How the values were obtained:
[1] = APR_HepG2_CellCycleArrest_24hr: Apredica 24-hour HepG2 Assay for Cell Cycle Arrest (AID 2282905); settings: imaging, actives raise or lower the signal;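 note: cell cycle arrest scored as ratio of 2N to 4N nuclear DNA content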
In short: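 Step one: dose HepG2 with test compounds, 0.39–200 uM, 0.5% DMSO, 24 hr. Step two: fix, permeabilize, stain nuclei with Hoechst 33342. Step three: image six fields per well at 20x, quantify DNA content, fit bidirectionally relative to DMSO.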

[2] = APR_HepG2_NuclearSize_24hr: Apredica 24-hour HepG2 Assay for Nuclear Size (AID 2282907); settings: high-content imaging, actives raise or lower the signal
In short: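 After fixation and permeabilization, 24-hr-treated HepG2 cells were stained with Hoechst 33342 and imaged on an ArrayScan (20x). Doses spanned 0.39–200 uM in duplicate. Nuclear diameter changes in either direction were fitted relative to 0.5% DMSO controls.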

[3] = APR_HepG2_CellLoss_24hr: Apredica 24-hour HepG2 Assay for Cell Loss (AID 2282908); settings: high-content imaging;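 for AC50: fit in both directions so a hit may be cell loss or gain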
In short: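 Duplicate wells received compound at ten concentrations (0.39–200 uM; final DMSO 0.5% v/v). After fixation with formaldehyde, nuclei stained with Hoechst 33342 were imaged at 20x. Loss or gain of cell count was fitted relative to DMSO controls.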

[4] = APR_HepG2_MicrotubuleCSK_24hr: Apredica 24-hour HepG2 Assay for Microtubule CSK Stabilty (AID 2282909); settings: HepG2 microtubule cytoskeleton imaging, actives raise or lower the signal
In short: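 Microtubule stability is scored from tubulin immunofluorescence in fixed HepG2 cells imaged at 20x. Cells receive ten compound concentrations up to 200 uM for 24 h; taxol and DMSO serve as positive and negative controls.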

[5] = APR_HepG2_MitoticArrest_24hr: Apredica 24-hour HepG2 Assay for Mitotic Arrest (AID 2282910); settings: high-content imaging, actives raise or lower the signal
In short: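 Treatment lasted 24 hr in the human HepG2 line at 0.39–200 uM, solvent held at 0.5% DMSO. Fixed cells were stained with Hoechst 33342 and anti-phospho-histone H3, imaged at 20x, and analysed by gain- or loss-of-signal fitting against DMSO.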

[6] = APR_HepG2_CellCycleArrest_72hr: Apredica 72-hour HepG2 Assay for Cell Cycle Arrest (AID 2282914); settings: high-content imaging, actives raise or lower the signal
In short: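 Read-out: nuclear DNA content from Hoechst 33342 high-content imaging (20x, six fields/well) after 3.7% formaldehyde fixation, fitted bidirectionally against DMSO. Treatment was 72 h in HepG2, ten concentrations 0.39–200 uM, duplicate, 0.5% DMSO.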

[7] = APR_HepG2_CellLoss_72hr: Apredica 72-hour HepG2 Assay for Cell Loss (AID 2282915); settings: high-content imaging
In short: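 HepG2 cells were exposed for 72 hr to compounds at 0.39–200 uM (ten concentrations, duplicate) in 0.5% v/v final DMSO. Nuclei were stained with Hoechst 33342 after 3.7% formaldehyde fixation, imaged at 20x, and counted; fits bidirectional versus DMSO.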

[8] = APR_HepG2_MitoMembPot_24hr: Apredica 24-hour HepG2 Assay for Mitochondrial Membrane Potential (AID 2282911); settings: imaging, actives raise or lower the signal
In short: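 Mitochondrial membrane potential imaged via MitoTracker Red CMXRos (250 nM, 30 min pre-fixation) in fixed HepG2 cells with Hoechst nuclear identification. Ten concentrations 0.39–200 uM, 24 h treatment, 0.5% DMSO; CCCP as positive control.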

[9] = APR_HepG2_p53Act_24hr: Apredica 24-hour HepG2 Assay for p53 Activation (AID 2282913); settings: high-content imaging, actives raise or lower the signal;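 note: p53 protein immunofluorescence averaged per cell in HepG2 with Hoechst nuclei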
In short: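 Fluorescence imaging of formaldehyde-fixed HepG2 cells labelled for p53 and with Hoechst, 24 h after dosing (0.39–200 uM, duplicate wells, 0.5% v/v DMSO). Signal fitted in both directions relative to DMSO.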

[10] = APR_HepG2_MitoMass_24hr: Apredica 24-hour HepG2 Assay for Mitochondrial Mass (AID 2282912); settings: high-content imaging, actives raise or lower the signal
In short: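 Readout: fluorescence of MitoTracker Red CMXRos (250 nM, added 30 min pre-fixation) in fixed HepG2 cells imaged by HCS. Exposure lasted 24 hr at 0.39–200 uM; increases and decreases were both fitted relative to DMSO.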

Measured: AC50

CCCC(=O)OCC
inactive: [1] | [2] | [3] | [4] | [5] | [6] | [7]

O=C(O)c1cc(N=Nc2ccc(S(=O)(=O)Nc3ccccn3)cc2)ccc1O
active: [8] 95.9 µM
inactive: [1] | [2] | [3] | [4] | [5] | [9] | [6] | [7]

CC[C@H]1OC(=O)[C@H](C)[C@@H](O[C@H]2C[C@@](C)(OC)[C@@H](O)[C@H](C)O2)[C@H](C)[C@@H](O[C@@H]2O[C@H](C)C[C@H](N(C)C)[C@H]2O)[C@](C)(O)C[C@@H](C)C(=O)[C@H](C)[C@@H](O)[C@]1(C)O
inactive: [1] | [2] | [3] | [4] | [5] | [6] | [7]

O=C(O)c1cccc(Oc2ccccc2)c1
inactive: [1] | [2] | [3] | [4] | [5] | [10] | [9] | [6] | [7]

O=c1n(CC2CO2)c(=O)n(CC2CO2)c(=O)n1CC1CO1 (centres undefined)
inactive: [2]
active: [1] 0.225 µM | [3] 1.8 µM | [4] 24.4 µM | [5] 27.8 µM | [9] 11.3 µM | [6] 0.224 µM | [7] 10.7 µM

C=CCCCCCCCCC(=O)O
inactive: [1] | [2] | [3] | [4] | [5] | [8] | [10] | [6] | [7]

CC(C)=CCC/C(C)=C/CO
inactive: [1] | [2] | [3] | [4] | [5] | [10] | [6]

Oc1ccc2c(c1)-c1ccccc1C2
inactive: [1] | [2] | [4] | [8]
active: [3] 100 µM | [5] 116 µM | [6] 124 µM

CC1(C)C(=O)N(Br)C(=O)N1Br
inactive: [1] | [2] | [3] | [4] | [5] | [9] | [6] | [7]

Cc1ccc(S(=O)(=O)O)cc1C
inactive: [1] | [2] | [3] | [4] | [5] | [8] | [10] | [9] | [6]
active: [7] 0.0391 µM

CC[C@H](C)C(=O)O[C@H]1C[C@@H](C)C=C2C=C[C@H](C)[C@H](CC[C@@H]3C[C@@H](O)CC(=O)O3)[C@H]21
inactive: [1] | [2] | [4] | [9] | [6]
active: [3] 82 µM | [5] 28.9 µM | [10] 5.52 µM | [7] 31.1 µM

Nc1cccc(N)c1
inactive: [1] | [2] | [3] | [4] | [5] | [8] | [10] | [6]

CCC(C)(C)C(=O)O[C@H]1C[C@@H](C)C=C2C=C[C@H](C)[C@H](CC[C@@H]3C[C@@H](O)CC(=O)O3)[C@H]21
active: [1] 2.85 µM | [3] 123 µM | [5] 2.96 µM | [8] 105 µM | [10] 3.97 µM | [9] 89.3 µM
inactive: [2] | [4] | [6]

Cc1c(-c2cccnc2)c2ccccc2n1CCCCC(=O)O
inactive: [1] | [2] | [3] | [4] | [5] | [10] | [6] | [7]

On1ccccc1=S
inactive: [1] | [2] | [3] | [4] | [5] | [8]
active: [9] 19.6 µM | [6] 8.36 µM | [7] 5.34 µM

CCCN(C1CCN(C(=O)C2CCNCC2)CC1)[C@@H]1CCc2ccc(OC)cc2C1
active: [3] 100 µM | [5] 67.5 µM | [7] 95 µM
inactive: [1] | [2] | [4] | [8] | [9] | [6]

NC(=O)NO
inactive: [1] | [2] | [3] | [4] | [5] | [9] | [6]

CC(C)=CCCC(C)=CC=O
inactive: [1] | [2] | [3] | [4] | [5] | [6]

CC(C)c1cccc(C(C)C)c1N1C(=O)c2ccc(O)cc2C1=O
active: [1] 6.15 µM | [3] 87.5 µM | [5] 4.05 µM | [8] 32.7 µM | [9] 46.7 µM | [6] 7.16 µM
inactive: [2] | [4]

CCc1cc(SCc2sc(-c3ccc(C(F)(F)F)cc3)nc2CN2CCN(c3ccc(OC)cc3)CC2)ccc1OCC(=O)O
inactive: [1] | [2] | [6]
active: [3] 49.7 µM | [4] 48.5 µM | [5] 55.9 µM | [7] 39.5 µM

O=C(O)CCN(C1(C(=O)NO)CCCC1)S(=O)(=O)c1ccc(Oc2ccc(F)cc2)cc1
inactive: [1] | [2] | [3] | [4] | [5] | [8] | [10] | [9] | [6] | [7]

O=C1OC(=O)C2C3C=CC(C3)C12 (centres undefined)
inactive: [1] | [2] | [3] | [4] | [5] | [8] | [9] | [6]

O=C1CCC(N2C(=O)c3ccccc3C2=O)C(=O)N1 (centres undefined)
inactive: [1] | [2] | [3] | [4] | [5] | [8] | [9] | [6] | [7]

Nc1ccc(Nc2ccccc2)cc1
active: [6] 13.8 µM | [7] 40.1 µM
inactive: [1] | [2] | [3] | [4] | [5] | [10] | [9]

CCCCCCCCCCCCCCCO
inactive: [2] | [3] | [4] | [5] | [10] | [9]
active: [1] 107 µM | [6] 110 µM | [7] 93.8 µM

COc1ccc(-n2nc(C(F)F)cc2-c2ccc(S(C)=O)cc2)cc1 (centres undefined)
active: [1] 49.5 µM | [7] 72.8 µM
inactive: [2] | [3] | [4] | [5] | [10] | [6]

CN(C)c1ccc(N=NS(=O)(=O)O)cc1
inactive: [2] | [3] | [4] | [5] | [9]
active: [1] 86.9 µM | [6] 54.3 µM

Nc1nc2ncc(CNc3ccc(C(=O)N[C@@H](CCC(=O)O)C(=O)O)cc3)nc2c(=O)[nH]1
inactive: [1] | [2] | [3] | [4] | [5] | [8] | [10] | [6]
